Compounds without any hit were thinned out: in the full panel of roughly 83,000, 20% have a hit.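 Single-concentration screen, 48 h exposure, 96-well plates. Endpoint: percent growth. Below 10 = active.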 The source made the active and inactive calls.
What was measured:
Experiment in all cases: NCI-60 one-dose screen, 48 h (100 = growth as untreated, 0 = no growth, -100 = all killed)
[1] = tested on: SK-MEL-2 melanoma; conditions: 10 µM unless noted
[2] = tested on: EKVX NSCLC; conditions: 10 µM unless noted
[3] = tested on: SN12C renal; conditions: 10 µM unless noted
[4] = tested on: UO-31 renal; conditions: 10 µM unless noted
[5] = tested on: TK-10 renal; conditions: 10 µM unless noted
[6] = tested on: CAKI-1 renal; conditions: 10 µM
[7] = tested on: A498 renal; conditions: 10 µM unless noted
[8] = tested on: CCRF-CEM leukemia; conditions: 10 µM unless noted
[9] = tested on: MOLT-4 leukemia; conditions: 10 µM unless noted
[10] = tested on: SR leukemia; conditions: 10 µM unless noted
[11] = tested on: RPMI-8226 leukemia; conditions: 10 µM unless noted
[12] = tested on: OVCAR-8 ovarian; conditions: 10 µM unless noted
[13] = tested on: OVCAR-5 ovarian; conditions: 10 µM unless noted
[14] = tested on: SK-OV-3 ovarian; conditions: 10 µM unless noted
[15] = tested on: IGROV1 ovarian; conditions: 10 µM unless noted
[16] = tested on: OVCAR-3 ovarian; conditions: 10 µM unless noted
[17] = tested on: HS 578T breast; conditions: 10 µM unless noted
[18] = tested on: NCI/ADR-RES ovarian; conditions: 10 µM unless noted
[19] = tested on: OVCAR-4 ovarian; conditions: 10 µM unless noted
[20] = tested on: ACHN renal; conditions: 10 µM unless noted

Measured: growth

O=C1[C@@H]2Cc3c([nH]c4ccccc34)[C@H](c3c(Cl)cccc3Cl)N2C(=O)CN1C1CCN(Cc2c(F)cccc2F)CC1
inactive: [1] 110% | [2] 60.6% | [3] 50.6% | [4] 74.9% | [5] 106% | [6] 78.6% | [7] 103% | [8] 65.5% | [9] 58.8% | [10] 35.4% | [11] 67.9% | [12] 79.3% | [13] 92.4% | [14] 96.8% | [15] 59.5% | [16] 113% | [17] 44.7% | [18] 85.3%

Oc1ccc(CSc2nnc(-c3cnccn3)o2)c2cccnc12
active: [1] -2.52% | [3] 7.45% | [4] 6.71% | [6] 2.13% | [11] 7.74% | [14] 9.11%
inactive: [2] 19.3% | [5] 35.3% | [8] 18.1% | [9] 16.9% | [10] 20.5% | [12] 15.1% | [13] 36.9% | [19] 36.6% | [15] 23.4% | [16] 11.9% | [17] 19% | [18] 33%

CC(=O)NC(C)(C)C(=O)N1CCC[C@H]1C(=O)NC(C)(C)C(=O)N[C@@H](C)C(=O)NC(C)(C)C(=O)NC(C)(C)C(=O)N[C@@H](CCC(N)=O)C(=O)NC(C)(C)C(=O)N[C@H](C(=O)NC(C)(C)C(=O)NCC(=O)N[C@@H](CC(C)C)C(=O)NC(C)(C)C(=O)N1CCC[C@H]1C(=O)N[C@H](C(=O)NC(C)(C)C(=O)NC(C)(C)C(=O)N[C@@H](CCC(N)=O)C(=O)N[C@@H](CCC(N)=O)C(=O)N[C@H](CO)Cc1ccccc1)C(C)C)C(C)C
active: [1] 0.326% [4.25 µM] | [11] -17.4% [4.25 µM]
inactive: [2] 65% [4.25 µM] | [3] 13.4% [4.25 µM] | [4] 97.7% [4.25 µM] | [5] 59.2% [4.25 µM] | [20] 96.3% [4.25 µM] | [7] 25% [4.25 µM] | [8] 36.3% [4.25 µM] | [9] 35.6% [4.25 µM] | [10] 30.2% [4.25 µM] | [12] 46.3% [4.25 µM] | [13] 45.2% [4.25 µM] | [19] 24.5% [4.25 µM] | [14] 17.1% [4.25 µM] | [15] 46.4% [4.25 µM] | [16] 26.3% [4.25 µM] | [17] 46% [4.25 µM] | [18] 101% [4.25 µM]

C/C=C/[C@@H]1C=C[C@@H]2C[C@H](C)CC[C@H]2[C@]1(C)/C(O)=C1/C(=O)[C@H](CO)N(C)C1=O
inactive: [1] 79.2% | [2] 55.6% | [3] 45.8% | [4] 56.2% | [5] 67.7% | [20] 73.7% | [7] 43.5% | [8] 40.4% | [9] 60.6% | [11] 36.5% | [12] 43.4% | [13] 118% | [19] 70.5% | [14] 75% | [15] 57.3% | [16] 49.1% | [17] 67.9%
active: [18] 6.87%

COc1cc(O)c2c(c1)[C@H]1O[C@@H]1C[C@H](O)[C@H](O)C(=O)/C=C\C[C@H](C)OC2=O
inactive: [1] 20.1% | [2] 51.8% | [3] 53.5% | [4] 20.4% | [5] 48.6% | [20] 45.4% | [7] 58.9% | [8] 22.2% | [9] 33.6% | [10] 22.3% | [11] 24.5% | [12] 59.3% | [13] 61.5% | [19] 27% | [14] 80.2% | [15] 39% | [16] 32.1% | [17] 76.6% | [18] 78.7%

CCOC(=O)C1=C(C)Nc2nc3ccccc3n2C1c1ccccc1 (centres undefined)
inactive: [1] 102% | [2] 94.4% | [3] 92.9% | [4] 84.9% | [5] 114% | [6] 90.6% | [8] 94% | [9] 97.8% | [10] 68.9% | [11] 97.4% | [12] 96.6% | [13] 104% | [14] 113% | [15] 91.6% | [16] 90.9% | [17] 97.7% | [18] 92%

COc1cc2cc(Oc3ccc(NC(=O)Nc4cccc(C(F)(F)F)c4)cc3)c(C)nc2cc1OCCN(C)C
inactive: [1] 111% | [2] 92.9% | [3] 92.3% | [4] 89.8% | [5] 110% | [6] 89.9% | [7] 106% | [8] 71.4% | [9] 80.5% | [10] 26.1% | [11] 92.3% | [12] 97.9% | [13] 108% | [14] 107% | [15] 102% | [16] 122% | [17] 112% | [18] 93.9%

COc1cc([C@H]2OC[C@H]3[C@@H]2CO[C@@H]3c2ccc(O)c(OC)c2)ccc1O
inactive: [1] 95.3% | [2] 80.3% | [3] 74.6% | [4] 83.1% | [20] 93.5% | [7] 112% | [8] 94.2% | [9] 109% | [10] 67.3% | [11] 72.1% | [12] 84.2% | [13] 86.6% | [19] 96.6% | [14] 69% | [15] 69.9% | [16] 96.8% | [17] 107% | [18] 85.7%

COc1cc(/C=N/n2cnc3oc(-c4ccccc4)cc3c2=N)cc(CN2CCCCC2)c1O
inactive: [7] 15% | [10] 28.9% | [14] 105% | [16] 114%
active: [1] -38.5% | [2] -22.7% | [3] -78.8% | [4] -91.6% | [5] -82.5% | [6] -94.2% | [8] -6.9% | [9] 2% | [11] -30.4% | [12] -38.7% | [13] -81% | [19] -63.1% | [15] -82.5% | [17] -35.9% | [18] -0.827%

NNC(=O)c1sc2nc(-c3cnccn3)cc(-c3cccs3)c2c1N
inactive: [1] 102% | [2] 86.8% | [3] 95.5% | [4] 75.9% | [5] 118% | [6] 87.6% | [7] 79.5% | [8] 62.7% | [9] 77% | [10] 86.5% | [11] 107% | [12] 93.8% | [13] 99.1% | [19] 74.4% | [15] 89.5% | [16] 84.5% | [17] 119% | [18] 105%

CCNC(=O)Oc1ccc(/C(=C(/C)c2ccc(Cl)cc2)c2ccc(OCCN(C)C)cc2)cc1
inactive: [1] 98% | [2] 72.1% | [3] 77.8% | [4] 61.7% | [5] 92% | [6] 73.4% | [8] 66.7% | [9] 50.4% | [10] 42.4% | [11] 19.3% | [12] 87.9% | [13] 84.9% | [19] 71.6% | [15] 64.4% | [16] 77.8% | [18] 74.9%

CC(C)C[C@H]1C(=O)O[C@H](C(C)C)C(=O)N(C)[C@@H](C(C)C)C(=O)O[C@H](C(C)C)C(=O)N(C)[C@@H](C(C)C)C(=O)O[C@H](C(C)C)C(=O)N1C
inactive: [2] 22.6% | [5] 11.9% | [20] 10% | [10] 14.4% | [12] 16% | [13] 17.7% | [19] 18.3% | [15] 37% | [16] 17.6% | [17] 38.2%
active: [1] -17.8% | [3] 8.19% | [4] -9.26% | [7] -6.04% | [9] 0.456% | [11] -11.1% | [14] -9.29% | [18] -1.7%

Cn1c2ccccc2c2c3c(c4c5ccc(Br)cc5oc4c21)C(=O)N(O)C3=O
inactive: [1] 98.6% | [2] 96.6% | [3] 92.7% | [5] 101% | [6] 40.4% | [8] 14.6% | [11] 64.6% | [12] 73.1% | [13] 110% | [14] 101% | [15] 69.7% | [17] 102% | [18] 92.5%
active: [4] -91.6% | [7] -6.15% | [9] 7.13%

CC[C@H](C)[C@H]1NC(=O)[C@@H]([C@H](O)C(C)C)NC(=O)[C@@H](C)N(C)C(=O)[C@H](C)N(C)C(=O)[C@H](CC(C)C)NC(=O)[C@H](CC(C)C)N(C)C(=O)[C@H](C)N(C)C1=O
inactive: [15] 10.5% | [18] 11.4%
active: [1] -27% | [2] -4.22% | [3] 2.49% | [4] 5.19% | [5] 1.97% | [7] 5.77% | [8] 4.88% | [9] 1.68% | [10] 5.76% | [11] -13.8% | [12] 4.14% | [13] 6.87% | [19] 8.31% | [14] -9.12% | [17] 5.82%

— PubChem BioAssay (NCI)
